Growth inhibition data for ten compounds are collected here from PubChem BioAssay (NCI).

Experiment [1] can be described thus: NCI Yeast Anticancer Drug Screen. Data for the rad50 strain (AID 155).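 Also: 0% = growth of vehicle-only cultures of the same strain.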 To be noted: S. cerevisiae rad50 strain growth inhibition, stronger effect = higher value. An outline of the steps:
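Readout: growth inhibition relative to vehicle-treated cultures. Compound exposure was carried out in a genetically defined yeast strain deficient in DNA damage repair.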

A short description of experiment [2]: NCI Yeast Anticancer Drug Screen. Data for the mec2-1 strain (AID 157). To be noted: S. cerevisiae mec2-1 strain, stronger effect = higher value. An outline of the steps:
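Test agents were screened against the mec2-1 yeast strain, with defined DNA repair or cell cycle alteration. Growth was scored as inhibition against vehicle-only controls.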

Experiment [3] is described as follows: NCI Yeast Anticancer Drug Screen. Data for the sgs1 mgt1 strain (AID 161).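 Also: 0% = growth of cultures given vehicle only.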 To be noted: S. cerevisiae sgs1 mgt1 strain, stronger effect = higher value. An outline of the steps:
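Genetically altered yeast, compound exposure, growth inhibition relative to vehicle.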

The nature of experiment [4]: NCI Yeast Anticancer Drug Screen. Data for the cln2 rad14 strain (AID 165).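 Also: 0% = growth equal to vehicle treated cultures.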 To be noted: S. cerevisiae cln2 rad14 strain, stronger effect = higher value. The essentials: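 Growth of compound-exposed yeast (cln2 rad14 genotype) measured and expressed as inhibition relative to vehicle.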
Experiment [5] can be described thus: NCI Yeast Anticancer Drug Screen. Data for the bub3 strain (AID 167). To be noted: S. cerevisiae bub3 mutant strain, stronger effect = higher value. An outline of the steps: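 Readout: yeast growth inhibition, expressed relative to vehicle-only wells. The test organism is a mutant strain from a panel with lesions in DNA repair or checkpoint genes.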
A short description of experiment [6]: NCI Yeast Anticancer Drug Screen. Data for the mlh1 rad18 strain (AID 175). Particulars: S. cerevisiae mlh1 rad18 strain growth inhibition, stronger effect = higher value. The essentials:
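In this whole-cell yeast screen, a strain with altered DNA damage repair is challenged with compound, and its growth is measured against matched vehicle-treated controls.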

Setting [7] is: at 5.0 µM (retest, dose inferred, filed as 0.5).
Where [8] appears, read: at 50.0 µM (retest, dose inferred, filed as 5.0).

About 79,000 compounds went through this panel and 15% of them were active in at least one assay; those are over-represented in the sample as a whole. Values without a mark were called inactive. Active and inactive are the calls of the source. Rule as the data show it: active = growth inhibition above about 70%; inactive = the rest.

Consider `CC(C)C[C@H](NC(=O)[C@H](Cc1ccccc1)NC(=O)c1cnccn1)B(O)O`, for which the growth inhibition in experiment [1] (setting [7]) was 55%; in experiment [1] (setting [8]) it was 87% (active); in experiment [1] (at 50.0 µM) it was 55.8%; in experiment [2] (setting [7]), 33%; in experiment [2] (setting [8]), 70% (active); in experiment [2] (at 50.0 µM) it was 30.4%. Further, the growth inhibition is 52% in experiment [3] (setting [7]); 78% (active) in experiment [3] (setting [8]); 60.9% in experiment [3] (at 50.0 µM); 76% (active) in experiment [4] (setting [7]); 94% (active) in experiment [4] (setting [8]); 72.9% (active) in experiment [4] (at 50.0 µM). The growth inhibition is 69% in experiment [5] (setting [7]); 90% (active) in experiment [5] (setting [8]); 72.6% (active) in experiment [5] (at 50.0 µM); 55% in experiment [6] (setting [7]); 79% (active) in experiment [6] (setting [8]); 66.7% in experiment [6] (at 50.0 µM).

Turning to `Nc1cc(F)c(F)cc1Sc1cc(F)c(F)cc1N`, the growth inhibition in experiment [1] (setting [7]) is 39%; in experiment [1] (setting [8]) it was 95% (active); in experiment [1] (at 50.0 µM), 99.2% (active); in experiment [2] (setting [7]), 31%; in experiment [2] (setting [8]), 99% (active); in experiment [2] (at 50.0 µM), 99.2% (active). Besides, the growth inhibition was 52% in experiment [3] (setting [7]); 98% (active) in experiment [3] (setting [8]); 99.2% (active) in experiment [3] (at 50.0 µM); 41% in experiment [4] (setting [7]); 98% (active) in experiment [4] (setting [8]); 89.9% (active) in experiment [4] (at 50.0 µM). For the same compound, the growth inhibition in experiment [5] (setting [7]) is 29%; in experiment [5] (setting [8]), 98% (active); in experiment [5] (at 50.0 µM) it was 99.5% (active); in experiment [6] (setting [7]), 54%; in experiment [6] (setting [8]), 97% (active); in experiment [6] (at 50.0 µM), 99.2% (active).

With `Nc1nc(=O)[nH]c([O-])c1N=O.Nc1nc(=O)[nH]c([O-])c1N=O.[Ag+].[Ag+]`, the growth inhibition in experiment [1] (setting [7]) is 37%; in experiment [1] (setting [8]) it was -25%; in experiment [1] (at 50.0 µM), 96.8% (active); in experiment [2] (setting [7]), 44%; in experiment [2] (setting [8]), -8%; in experiment [2] (at 50.0 µM), 98.7% (active). The growth inhibition in experiment [3] (setting [7]) was 63%; in experiment [3] (setting [8]) it was -28%; in experiment [3] (at 50.0 µM), 92.9% (active); in experiment [4] (setting [7]) it was 28%; in experiment [4] (setting [8]) it was -17%; in experiment [4] (at 50.0 µM) it was 98.8% (active). In addition, the growth inhibition in experiment [5] (setting [7]) was 76% (active); in experiment [5] (setting [8]), -28%; in experiment [5] (at 50.0 µM) it was 99.2% (active); in experiment [6] (setting [7]), 36%; in experiment [6] (setting [8]) it was -21%; in experiment [6] (at 50.0 µM), 96.9% (active).

In the case of `CCCN(CCC)C(=O)CCC(C)=O`, the growth inhibition in experiment [1] (setting [7]) was 0%; in experiment [1] (setting [8]), -3%; in experiment [1] (at 50.0 µM), -13.8%; in experiment [2] (setting [7]), 1%; in experiment [2] (setting [8]), 2%; in experiment [2] (at 50.0 µM), -7.5%. Moreover, the growth inhibition was 1% in experiment [3] (setting [7]); -1% in experiment [3] (setting [8]); -23.8% in experiment [3] (at 50.0 µM); -7% in experiment [4] (setting [7]); 3% in experiment [4] (setting [8]); 41.5% in experiment [4] (at 50.0 µM). The growth inhibition was -1% in experiment [5] (setting [7]); -3% in experiment [5] (setting [8]); -18.4% in experiment [5] (at 50.0 µM); 1% in experiment [6] (setting [7]); -3% in experiment [6] (setting [8]); 17.1% in experiment [6] (at 50.0 µM).

With `Cc1ccc(C(=O)C(F)(F)F)cc1`, the growth inhibition was -162% in experiment [1] (setting [7]); -138% in experiment [1] (setting [8]); 4.5% in experiment [1] (at 50.0 µM); -46% in experiment [2] (setting [7]); -51% in experiment [2] (setting [8]); -15.9% in experiment [2] (at 50.0 µM). The growth inhibition in experiment [3] (setting [7]) is -63%; in experiment [3] (setting [8]), -68%; in experiment [3] (at 50.0 µM), -10.5%; in experiment [4] (setting [7]) it was -60%; in experiment [4] (setting [8]), -78%; in experiment [4] (at 50.0 µM), 32.1%. The growth inhibition in experiment [5] (setting [7]) is -74%; in experiment [5] (setting [8]), -89%; in experiment [5] (at 50.0 µM), -24.1%; in experiment [6] (setting [7]), -145%; in experiment [6] (setting [8]), -117%; in experiment [6] (at 50.0 µM) it was 3.3%.

`O=C(C[N+]1(CCc2ccccc2)CCOCC1)c1ccc(-c2ccccc2)cc1`: the growth inhibition in experiment [1] (setting [7]) is 2%; in experiment [1] (setting [8]) it was 52%; in experiment [1] (at 50.0 µM), 79.3% (active); in experiment [2] (setting [7]) it was 19%; in experiment [2] (setting [8]), 71% (active); in experiment [2] (at 50.0 µM) it was 92.5% (active). For the same compound, the growth inhibition is -5% in experiment [3] (setting [7]); 93% (active) in experiment [3] (setting [8]); 96.7% (active) in experiment [3] (at 50.0 µM); -5% in experiment [4] (setting [7]); 34% in experiment [4] (setting [8]); 98.4% (active) in experiment [4] (at 50.0 µM). In addition, the growth inhibition is -2% in experiment [5] (setting [7]); 66% in experiment [5] (setting [8]); 92.8% (active) in experiment [5] (at 50.0 µM); 12% in experiment [6] (setting [7]); 93% (active) in experiment [6] (setting [8]); 98.2% (active) in experiment [6] (at 50.0 µM).

Consider `Oc1ccc(C2CCCCC2)c(O)c1`, for which the growth inhibition is -2% in experiment [1] (setting [7]); 42% in experiment [1] (setting [8]); 75.5% (active) in experiment [1] (at 50.0 µM); 2% in experiment [2] (setting [7]); 53% in experiment [2] (setting [8]); 61.4% in experiment [2] (at 50.0 µM). For the same compound, the growth inhibition in experiment [3] (setting [7]) is 7%; in experiment [3] (setting [8]), 37%; in experiment [3] (at 50.0 µM), 66%; in experiment [4] (setting [7]) it was 30%; in experiment [4] (setting [8]), 45%; in experiment [4] (at 50.0 µM), 65.8%. Also, the growth inhibition was 7% in experiment [5] (setting [7]); 66% in experiment [5] (setting [8]); 67.3% in experiment [5] (at 50.0 µM); 2% in experiment [6] (setting [7]); 72% (active) in experiment [6] (setting [8]); 65.8% in experiment [6] (at 50.0 µM).

As to `Cc1ccc2c(c1)SSc1ccc(C)cc1SS2`, the growth inhibition was 78% (active) in experiment [1] (setting [7]); 92% (active) in experiment [1] (setting [8]); 81% (active) in experiment [1] (at 50.0 µM); 42% in experiment [2] (setting [7]); 94% (active) in experiment [2] (setting [8]); 27.9% in experiment [2] (at 50.0 µM). Moreover, the growth inhibition is 35% in experiment [3] (setting [7]); 94% (active) in experiment [3] (setting [8]); 75.7% (active) in experiment [3] (at 50.0 µM); 84% (active) in experiment [4] (setting [7]); 91% (active) in experiment [4] (setting [8]); 55.5% in experiment [4] (at 50.0 µM). Besides, the growth inhibition in experiment [5] (setting [7]) was 79% (active); in experiment [5] (setting [8]), 93% (active); in experiment [5] (at 50.0 µM), 73.2% (active); in experiment [6] (setting [7]) it was 66%; in experiment [6] (setting [8]), 93% (active); in experiment [6] (at 50.0 µM), 64.8%.

On to `CC(=O)Nc1n[n+]([O-])c2cc(C)ccc2[n+]1[O-]`, for which the growth inhibition in experiment [1] (setting [7]) was 96% (active); in experiment [1] (setting [8]), 99% (active); in experiment [1] (at 50.0 µM) it was 99.2% (active); in experiment [2] (setting [7]) it was 96% (active); in experiment [2] (setting [8]) it was 99% (active); in experiment [2] (at 50.0 µM), 99.7% (active). For the same compound, the growth inhibition in experiment [3] (setting [7]) is 93% (active); in experiment [3] (setting [8]) it was 99% (active); in experiment [3] (at 50.0 µM) it was 99.4% (active); in experiment [4] (setting [7]), 92% (active); in experiment [4] (setting [8]) it was 99% (active); in experiment [4] (at 50.0 µM), 99% (active). The growth inhibition in experiment [5] (setting [7]) is 95% (active); in experiment [5] (setting [8]), 99% (active); in experiment [5] (at 50.0 µM) it was 99% (active); in experiment [6] (setting [7]), 97% (active); in experiment [6] (setting [8]), 99% (active); in experiment [6] (at 50.0 µM) it was 99.4% (active).

Consider `CCOC(=O)C1SC(=S)N(C)C1=O` (stereo not given), for which the growth inhibition in experiment [1] (setting [7]) was 3%; in experiment [1] (setting [8]), 99% (active); in experiment [1] (at 50.0 µM), 99.2% (active); in experiment [2] (setting [7]) it was -2%; in experiment [2] (setting [8]), 99% (active); in experiment [2] (at 50.0 µM) it was 99.5% (active). Besides, the growth inhibition in experiment [3] (setting [7]) was 8%; in experiment [3] (setting [8]), 99% (active); in experiment [3] (at 50.0 µM), 99% (active); in experiment [4] (setting [7]), -7%; in experiment [4] (setting [8]), 99% (active); in experiment [4] (at 50.0 µM) it was 99.1% (active). The growth inhibition was -3% in experiment [5] (setting [7]); 98% (active) in experiment [5] (setting [8]); 99.4% (active) in experiment [5] (at 50.0 µM); 19% in experiment [6] (setting [7]); 98% (active) in experiment [6] (setting [8]); 99.4% (active) in experiment [6] (at 50.0 µM).
